This is a sample that favours compounds with a hit; in the whole collection about 19% have one here.
uPA generation – cell surface uPA generation inhibition. cell surface uPA generation assay, qHTS. Potency, µM (doses to about 38.3 µM), for inactives: top-dose activity change, negative = inhibition, most hits filed as inhibitors. 330,000 compounds, 0.31% hits. AID 540303; active means well fitted inhibition curve with a large enough effect; inconclusive means small, poorly fitted or top-dose-only effect; inactive means no such curve, though single readings can be large or run the other way; tested in mouse RAW 264.7 cells; further: potency means the concentration at half of the fitted maximal effect; nearly all actives have a fitted effect of over 55% in size
HT1080NT lethal – kills 2HG-producing HT-1080-NT fibrosarcoma cells; HT-1080-NT fibrosarcoma viability, CellTiter-Glo ATP luminescence, 48 h; Potency, µM (highest dose often 46.1 µM), for the others: at the highest dose activity, negative = less viability, usual class: cytotoxic; 360,000 compounds, 1.6% hits;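 further: NT is the 2HG producing partner of a matched IDH1 knockdown line; potency means the concentration at half of the fitted maximal effect; 0% = DMSO-treated cells and -100% = media-only wells without cells; nearly all actives have a fitted effect of over 55% in size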
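HT-1080-NT fibrosarcoma cells (2HG-overproducing), 750 cells/well in RPMI with 5% FBS, dosed after 2 h and incubated 48 h at 37C. CellTiter-Glo luminescence normalized to DMSO and no-cell wells; concentration-response curves fitted and classed.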
TDP1 cell noCPT – qHTS for Inhibitors of human tyrosyl-DNA phosphodiesterase 1 (TDP1): qHTS in cells in absence of CPT; DT40 Tdp1-/- hTDP1 cells, no CPT, ATP luminescence, 48 h; Potency, µM (doses to about 46.2 µM), inactives show top-dose activity change, negative = growth inhibition, most hits filed as inhibitors; 420,000 compounds, 15% hits; AID 686978, 2013; further: potency means the concentration at half of the fitted maximal effect; nearly all actives have a fitted effect of over 55% in size
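Seeded 400 DT40-hTDP1 cells/well (vehicle DMSO, no 20 nM CPT); pinned compounds; ≥48 hr at 37 °C; CellTiter-Glo luminescence as viability measure.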
DT40 TDP1 CPT – growth inhibition of DT40 Tdp1-/-;hTDP1 cells with camptothecin (screen for TDP1 inhibitors). chicken DT40 Tdp1-/-;hTDP1 cells + 20 nM CPT, ATP luminescence, 48 h. Potency, µM (titrated, usually from 46.2 µM), for the others: at the highest dose activity change, negative = growth inhibition, actives largely listed as inhibitors. 420,000 compounds, 12% hits. AID 686979; further: potency means the concentration at half of the fitted maximal effect; nearly all actives have a fitted effect of over 55% in size
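Cell growth measured by CellTiter-Glo luminescence after a minimum 48 h, 37 C compound exposure with 20 nM CPT in Tdp1-knockout DT40 cells stably expressing hTDP1, seeded 400/well; qHTS titration format.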
IL1B secr inh – blocks inflammasome-driven IL-1 beta release; AID 743279; activity change, % at 57.5 µM; 360,000 compounds, 4.7% hits; THP-1 LPS/ATP IL-1B secretion, AlphaLISA, 16 h; stronger effect = lower value; in the data active means activity change below about -50%; inconclusive means mostly about -30% to -49%
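Secreted IL-1B measured by AlphaLISA bead assay after 16 h compound exposure of THP-1 cells; compounds (final up to 57.5 uM) added 1 h before LPS (250 ng/mL) and ATP (1.25 mM) stimulation; lower signal means less secretion.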
HT1080 IDH1KD tx – kills HT-1080 cells with IDH1 knockdown; HT-1080 IDH1 knockdown viability, ATP luminescence, 48 h; Potency, µM (highest dose often 46.1 µM), for the others: at the highest dose activity, negative = toxicity, usual class: cytotoxic; 360,000 compounds, 2% hits; AID 686971;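 further: potency means the concentration at half of the fitted maximal effect; 0% = DMSO wells and -100% = cell-free medium wells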
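After a 2 h attachment period, IDH1KD HT-1080 cells took pin-transferred compound for 48 h at 37 °C; ATP-based luminescence after 10 min room-temperature reagent incubation reported viability.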
Active calls of the source: *; ? = inconclusive; · = not tested or not shown. Unless noted, the call rests on the fitted dose curve; in most records, active means well fitted curve in the direction sought with a large enough effect; inconclusive means small, poorly fitted or top-dose-only effect, or another doubt; inactive means no such curve, though single readings can be large; an effect the other way counts as inactive or inconclusive. Unless noted, on the % scale 0 is the no-effect control and ±100 the full control effect.

SMILES	uPA generation	HT1080NT lethal	TDP1 cell noCPT	DT40 TDP1 CPT	IL1B secr inh	HT1080 IDH1KD tx
CC(=O)c1ccc(Nc2nc3ccccc3nc2NS(=O)(=O)c2cccs2)cc1	9%	0%	9.2µM*	15µM*	-1	-2%
CCOC(=O)c1cnc2c(C)c(Cl)ccc2c1NCCCN1CCOCC1	-14%	8%	?	?	?	8%
CCOc1ccc(C(=O)CN2CCN(S(=O)(=O)c3ccc(Br)cc3)CC2)cc1	-2%	-1%	-24%	?	7	-1%
Cc1ncc(C[n+]2csc(CCOP(=O)(O)O)c2C)c(N)n1	·	·	-11%	-10%	·	·
Cc1ccc(C(=O)NCCn2cc(SCC(=O)N3CCOCC3)c3ccccc32)cc1	11%	0%	?	?	-7	1%
CO/N=C/c1ccc(N2CCN(C(=O)c3cccc(C(F)(F)F)c3)CC2)c([N+](=O)[O-])c1	·	-4%	21µM*	15µM*	-23	?
CCOCCCn1c(=N)c(C(=O)NCc2ccco2)cc2c(=O)n3ccccc3nc21	·	·	-17%	-2%	·	·
CC(=O)N(CCc1ccccc1)Cc1cc2ccc(C)c(C)c2[nH]c1=O	-5%	-2%	-19%	-20%	-11	-9%
ON=Cc1ccnc2ccccc12	·	1%	?	-23%	-11	0%
COc1ccc(-c2cc3ccc(O)c(CN4CCCC(C)C4)c3oc2=O)cc1 (configuration not stated)	·	·	16µM*	?	·	·
CCCC(=O)N1c2ccccc2C(N(C(C)=O)c2ccccc2)CC1C (configuration not stated)	-4%	-3%	?	23µM*	30	0%
Cc1cc(N2CCN(C(C(=O)NC3CCCC3)c3ccco3)CC2)c2ccccc2n1 (configuration not stated)	·	-6%	23µM*	21µM*	-14	-1%
CC(=O)N1CCN(c2ccccc2NC(=O)c2cccc3c(Cl)cccc23)CC1	9%	-19%	?	15µM*	-12	-12%
Clc1ccccc1CNCC1CCC(CNCc2ccccc2Cl)CC1 (configuration not stated)	·	·	3µM*	3µM*	·	·
COc1cc(-c2ccno2)ccc1S(=O)(=O)N1CCN(c2ccc(F)cc2)CC1	·	·	7.3µM*	?	·	·
Cc1ccccc1OCc1nc2ccccc2c(=O)n1N	-6%	1%	?	?	32	-3%
O=C(NNc1ccccc1)/C(=C\c1cccnc1)NC(=O)c1ccccc1	-13%	-15%	-11%	-17%	-5	-23%
CC1CCc2c(sc3nnn(CC(=O)Nc4cccc(C(F)(F)F)c4)c(=O)c23)C1 (configuration not stated)	·	·	21µM*	?	·	·
Cc1cc(Nc2ccccc2Cl)nc(-c2ccccc2O)n1	-5%	-21%	?	?	-70*	?
CC(C)CCNC(=O)c1onc(CSc2nc3ccccc3[nH]2)c1C(=O)NCCC(C)C	10%	8%	16µM*	?	-3	11%
COc1cc2c(cc1OC)C(COc1ccc3c(C)cc(=O)oc3c1)N(C(=O)c1ccccc1F)CC2 (configuration not stated)	·	·	21µM*	?	·	·
COc1ccc(-c2cc(NC=O)c3ncc(-c4cccc(OC)c4)n3c2)cc1	·	?	5.2µM*	5.8µM*	89	9.2µM*
CCOc1ccc(C2C(C(=O)Nc3ccc(OC)cc3)=C(C)Nc3nc(SCc4ccc(Cl)cc4)nn32)cc1 (configuration not stated)	·	·	-23%	-1%	·	·
Cc1cccc(-c2nc3cc(NC(=O)Cc4ccc(Cl)cc4)ccc3o2)c1	·	·	10µM*	16µM*	·	·
NCCCC[C@H]1CN=C(N)N1CCC12CC3CC(CC(C3)C1)C2	-3%	6%	?	?	-55*	3%
CCOc1ccc(C(=O)N(Cc2ccc(C(C)C)cc2)Cc2ccco2)cc1	·	·	21µM*	?	·	·
O=C1c2ccccc2C(=O)c2c(NCCCN(CCO)CCO)cccc21	-11%	21µM*	21µM*	?	-103*	?
CCOC(=O)C1CCCN(C(=O)CN2C(=O)c3ccccc3C2=O)C1 (configuration not stated)	1%	-1%	1%	-5%	8	0%
